# Assay outcomes deposited in PubChem BioAssay by several laboratories.
# The list is not random: actives were taken first. Their share in the collection is about 3.2%.
# PAX8 inh HTS: inhibitors of PAX8-driven TPO luciferase reporter, primary screen, RMG-I cells, single concentration | SteadyGlo, 24 h | inhibition, % at 12.6 µM | 360,000 tested, 1.2% active | AID 652154, 2013;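 active means mean replicate inhibition at least 60% with every replicate also reaching 60%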;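 further: luciferase light reporting Pax8 driven TPO promoter activity; plate controls were median of neutral control wells for no effect and mitoxantrone controls for full effect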
# LGR2 inh: inhibitors of bursicon-induced LGR2 CRE-luciferase signal, primary screen, cell-based, HEK293, CRE-luciferase reporter, bursicon stimulation; bursicon-stimulated, 4 h; inhibition, % at 9.99 µM; 380,000 tested, 0.35% active; AID 720647, 2013;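 active means drop in luminescence signal, shown as inhibition above about 50% in the replicate tests, limit read from the data, passing the limit was not always enough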;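 further: agonist challenge used bursicon conditioned medium at about half maximal strength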
# TROY signal inh: inhibitors of TROY-driven NF-kB signaling, primary screen, Q293 LMP1-TROYcd cells, NF-kB luciferase, uHTS | Q293 LMP1-TROYcd NF-kB luciferase reporter, 4 h | inhibition, % at 10 µM | 360,000 tested, 0.98% active | AID 1347056, 2019;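 active means compounds whose plate-normalised and pattern-corrected inhibition of the luciferase reporter signal at the single screening dose is 50% or more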
# TWEAK-Fn14 inh: inhibitors of TWEAK-Fn14 signaling, primary screen, luciferase reporter cells, uHTS | TWEAK-stimulated Fn14 reporter cells, luciferase luminescence, 8 h | inhibition, % at 10 µM | 360,000 tested, 2% active | AID 1159606, 2016; in the data active means inhibition above about 50%
# EWS-Fli inh: EWS/Fli-driven NR0B1 reporter inhibitors, primary screen, A673 cells, NR0B1 luciferase, luminescence, MLPCN library. viability-normalised. AID 651661, 2012. inhibition, % at 12.6 µM. 350,000 tested, 0.67% active;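 active means mean inhibition of at least 50% after viability correction, with every replicate also passing that limit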;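 further: firefly luciferase signal divided by Alamar Blue viability fluorescence both relative to DMSO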
# LMP1 NFkB inh: EBV LMP1-driven NF-kappaB luciferase reporter inhibitors, primary screen, cell-based, luminescence, single point. LMP1-induced NF-kappaB luciferase reporter cells. inhibition, % at 12.5 µM. 350,000 tested, 0.69% active; in the data active means inhibition above about 41%;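 further: 0% = neutral control wells and 100% = reference inhibitor control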
# * = called active by the depositor; · = not tested or not shown.
SMILES,PAX8 inh HTS,LGR2 inh,TROY signal inh,TWEAK-Fn14 inh,EWS-Fli inh,LMP1 NFkB inh
COC(=O)C[C@@H]1CC[C@H]2[C@H](COc3ccc(NC(=O)c4ccccc4OC)cc3C(=O)N2C)O1,11,-10,·,·,-8,·
Cc1nn(-c2ccccc2)c(Cl)c1CN(C(=O)CCl)c1ccc(Cl)cc1,100*,0,3,-2,·,7
Cc1ccc(Cl)cc1NC(=O)c1cc2ccccc2cc1O,78*,5,52*,47,12,37
CC(C)NC(=O)N(C)C[C@@H]1Oc2ccc(NC(=O)Nc3ccc4c(c3)OCO4)cc2CC(=O)N([C@@H](C)CO)C[C@H]1C,·,-12,·,·,-6,·
Cc1ccc(Cl)cc1N1CCN(C(=O)CSc2nnc3n2C(C)(C)Cc2ccccc2-3)CC1,-16,·,72*,96*,·,10
Cc1cc(/C(N)=N/OC(=O)c2ccccc2Cl)no1,-34,84*,22,54*,17,24
Cc1cc(C(=O)Nc2cccc3c2O[C@H](CN(C)Cc2ccncc2)[C@@H](C)CN([C@@H](C)CO)C3=O)n(C)n1,-3,-3,·,·,5,·
CCN(CC)CCCN(Cc1cc2cc3c(cc2[nH]c1=O)OCCO3)C(=O)Nc1ccccc1,·,·,78*,37,·,-15
COc1ccc(NC(=O)Nc2ccc3c(c2)C(=O)N([C@@H](C)CO)C[C@H](C)[C@H](CN(C)Cc2ccc(C(F)(F)F)cc2)OCCCC[C@@H](C)O3)cc1,57,-4,·,·,4,·
Cc1ccccc1-c1cnc2c(c1)C(=O)N([C@@H](C)CO)C[C@H](C)[C@H](CN(C)C(=O)c1ccncc1)O2,·,3,·,·,10,·
O=C(C[C@H]1CC[C@@H]2[C@H](COC[C@@H](O)CN2Cc2cccc(Cl)c2)O1)Nc1nccs1,18,18,·,·,13,·
C[C@@H]1CN([C@@H](C)CO)C(=O)c2cc(NC(=O)Nc3ccc4c(c3)OCO4)ccc2O[C@@H](C)CCCCO[C@H]1CN(C)C(=O)c1ccccc1,17,5,·,·,13,·
Oc1ccc(Cc2ccccc2)c2cccnc12,87*,26,-24,-26,29,·
C[C@@H]1CN([C@@H](C)CO)C(=O)Cc2cc(NS(=O)(=O)c3ccccc3)ccc2O[C@H]1CN(C)C(=O)Nc1ccc(C(F)(F)F)cc1,25,-14,·,·,5,·
COc1ccc(CNC(=O)C(=O)NCCC2CCCCN2S(=O)(=O)c2ccccc2)cc1 (stereo not given),40,10,15,-4,6,9
COc1ccc(OC)c(NC(=O)CS(=O)(=O)Cc2ccccc2)c1,9,-8,14,3,·,3
C=CCOc1ccc(C[C@H](N)C(=O)NC[C@H]2O[C@@H](n3cc(C)c(=O)[nH]c3=O)C[C@@H]2O)cc1,-5,-9,1,5,1,-11
COc1ccc(NC(=O)N(C)C[C@@H]2Oc3ccc(NC(=O)c4ccncc4)cc3CC(=O)N([C@H](C)CO)C[C@@H]2C)cc1,-2,-26,·,·,1,·
O=C(N[C@H]1CC[C@@H](CCn2cc(-c3cccnc3)nn2)O[C@H]1CO)c1ccccc1F,10,-8,·,·,9,·
CCOc1cccc(C=NNC(=O)C(=O)Nc2cccc(C(F)(F)F)c2)c1O,70*,28,·,·,14,·
COc1ccc2oc(C(=O)Nc3ccc(C)cn3)c(C)c2c1,-52,-52,-47,11,-48,-11
COc1ccc(NS(=O)CCCc2ccccc2)cc1 (stereo not given),-18,-9,42,54*,-1,·
COc1ccccc1C(O)(c1ccccc1)C(CN1CCOCC1)c1ccccc1 (stereo not given),-2,·,16,14,11,-3
